We go through 20 compounds from PubChem BioAssay.

The structures appear in SMILES notation. Unmarked numbers belong to inactive results. For some of these results: Results with a measured potency or affinity are listed apart. Activity calls are given as the source filed them. Unless noted, no rule for the calls is given here.

Assay [1] is described as follows: antimalarial activity against Dd2 strain (AID 2302;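 active = growth inhibition above 50% at the single 2 µM test dose, taken to imply half-maximal potency below 2 µM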;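 also: 0% = DMSO untreated growth and 100% = chloroquine plus artemisinin killed control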). As to conditions: P. falciparum Dd2 in RBCs, LDH growth readout, 72 h; at 2 µM; active compounds read high.
A short description of assay [2]: HepG2 cytotoxicity, primary screen, cytotoxicity control for P. falciparum antimalarial project, cell-based, ATP luminescence (AID 2303;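 active = inhibition above 50%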;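 also: 0% = DMSO wells and 100% = digitonin-killed cells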). As to conditions: HepG2 viability, 24-48 h, at 10 µM, active compounds read high.
In assay [3] the target is L-lactate dehydrogenase (Plasmodium falciparum (isolate CDC / Honduras)) (UniProt Q27743). The experiment in a line: PfLDH activity inhibition – cell lysate, 3D7 strain, counter-screen for P. falciparum growth inhibition project (AID 2304).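 Also: 0% = vehicle and 100% = reference inhibitor.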 As to conditions: P. falciparum 3D7 crude extract, LDH APAD/NBT absorbance; at 2 µM; active compounds read high. Background: The purpose of a counterscreen is to sort out artefacts and off-target activity.

Assay [4] is described as follows: inhibition of 3D7 malaria parasite growth – strain 3D7 (AID 2306).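 Also: 0% = DMSO wells and 100% = chloroquine plus artemisinin control wells.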 As to conditions: P. falciparum 3D7 erythrocytic growth, LDH absorbance, 72 h; at 2 µM; active compounds read high.
Assay [5] addresses Calcium-dependent protein kinase 1 (Plasmodium falciparum (isolate 3D7)) (UniProt P62344). The experiment in a line: PfCDPK1 kinase inhibitors, biochemical, TCAMS library (AID 1159585; cut-off not given, nearly all actives have IC50 up to about 0.98 µM;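 also: inhibitors leave more ATP so luminescence rises with inhibition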). Particulars: recombinant PfCDPK1, Kinase-Glo ATP depletion luminescence. A general note: In Kinase-Glo more light means more ATP remaining.
Assay [6] deals with Plasmodium falciparum protein kinase 6 (PK6, PF3D7_1337100) (UniProt Q8IDW1). The experiment in a line: PfPK6 kinase inhibitors, biochemical, TCAMS library (AID 1159586). Particulars: recombinant PfPK6, Kinase-Glo ATP depletion luminescence.
In assay [7] the target is Protein kinase 7 (PK7), Plasmodium falciparum 3D7 (PF3D7_0213400) (UniProt Q7YTF7). Briefly: inhibition of Plasmodium PK7 catalytic activity – biochemical, TCAMS antimalarial set, Kinase-Glo luminescence (AID 1159587). Particulars: recombinant PfPK7, Kinase-Glo ATP depletion luminescence.
For assay [8], the target named is Calcium-dependent protein kinase 4 (Plasmodium falciparum (isolate 3D7)) (UniProt Q8IBS5). The experiment in a line: PfCDPK4 kinase inhibitors, biochemical, TCAMS library (AID 1159588; cut-off not given, nearly all actives have IC50 up to about 0.91 µM). Particulars: recombinant PfCDPK4, Kinase-Glo ATP depletion luminescence.
Sequence of Calcium-dependent protein kinase 4 (Plasmodium falciparum (isolate 3D7)) (Q8IBS5 whole entry, looked up): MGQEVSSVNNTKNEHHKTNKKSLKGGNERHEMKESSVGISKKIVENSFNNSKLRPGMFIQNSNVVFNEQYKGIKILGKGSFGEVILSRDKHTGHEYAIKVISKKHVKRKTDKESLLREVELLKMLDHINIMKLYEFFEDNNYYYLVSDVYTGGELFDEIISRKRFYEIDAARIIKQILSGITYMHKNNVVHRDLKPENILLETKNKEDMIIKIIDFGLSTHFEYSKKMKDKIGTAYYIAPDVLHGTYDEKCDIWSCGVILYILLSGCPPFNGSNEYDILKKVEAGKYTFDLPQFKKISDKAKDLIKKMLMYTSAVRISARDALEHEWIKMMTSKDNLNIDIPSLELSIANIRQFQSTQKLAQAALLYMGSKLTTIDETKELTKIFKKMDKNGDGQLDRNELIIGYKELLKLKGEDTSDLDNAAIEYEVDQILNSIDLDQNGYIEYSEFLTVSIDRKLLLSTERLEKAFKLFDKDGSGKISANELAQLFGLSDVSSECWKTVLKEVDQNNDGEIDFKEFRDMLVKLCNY

Sequence of Plasmodium falciparum protein kinase 6 (PK6, PF3D7_1337100) (Q8IDW1 1-305): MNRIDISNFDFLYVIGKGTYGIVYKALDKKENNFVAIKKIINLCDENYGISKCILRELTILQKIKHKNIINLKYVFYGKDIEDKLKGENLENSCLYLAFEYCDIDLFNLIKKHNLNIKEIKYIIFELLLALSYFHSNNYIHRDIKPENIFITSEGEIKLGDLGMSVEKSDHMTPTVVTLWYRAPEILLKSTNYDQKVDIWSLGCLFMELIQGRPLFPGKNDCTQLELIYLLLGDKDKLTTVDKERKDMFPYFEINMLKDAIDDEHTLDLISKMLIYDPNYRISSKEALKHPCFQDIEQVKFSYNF
Sequence of Protein kinase 7 (PK7), Plasmodium falciparum 3D7 (PF3D7_0213400) (Q7YTF7 1-343): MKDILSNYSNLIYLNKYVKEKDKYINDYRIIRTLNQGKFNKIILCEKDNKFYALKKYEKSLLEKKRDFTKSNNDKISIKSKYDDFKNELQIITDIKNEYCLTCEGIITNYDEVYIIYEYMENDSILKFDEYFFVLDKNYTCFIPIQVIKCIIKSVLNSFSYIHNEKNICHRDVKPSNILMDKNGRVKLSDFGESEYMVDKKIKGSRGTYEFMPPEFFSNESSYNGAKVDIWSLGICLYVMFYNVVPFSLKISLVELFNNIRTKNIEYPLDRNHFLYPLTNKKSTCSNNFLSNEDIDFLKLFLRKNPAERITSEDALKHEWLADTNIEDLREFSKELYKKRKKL
Sequence of L-lactate dehydrogenase (Plasmodium falciparum (isolate CDC / Honduras)) (Q27743 whole entry, looked up): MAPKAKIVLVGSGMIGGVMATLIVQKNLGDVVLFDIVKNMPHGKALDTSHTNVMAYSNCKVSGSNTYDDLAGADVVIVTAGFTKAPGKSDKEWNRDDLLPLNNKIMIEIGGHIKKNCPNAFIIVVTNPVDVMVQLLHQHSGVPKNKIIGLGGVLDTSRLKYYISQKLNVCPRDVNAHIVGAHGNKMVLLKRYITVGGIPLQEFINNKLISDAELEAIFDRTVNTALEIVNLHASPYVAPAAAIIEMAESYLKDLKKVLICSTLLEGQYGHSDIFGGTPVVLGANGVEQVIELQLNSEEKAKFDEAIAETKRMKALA
Sequence of Calcium-dependent protein kinase 1 (Plasmodium falciparum (isolate 3D7)) (P62344 whole entry, looked up): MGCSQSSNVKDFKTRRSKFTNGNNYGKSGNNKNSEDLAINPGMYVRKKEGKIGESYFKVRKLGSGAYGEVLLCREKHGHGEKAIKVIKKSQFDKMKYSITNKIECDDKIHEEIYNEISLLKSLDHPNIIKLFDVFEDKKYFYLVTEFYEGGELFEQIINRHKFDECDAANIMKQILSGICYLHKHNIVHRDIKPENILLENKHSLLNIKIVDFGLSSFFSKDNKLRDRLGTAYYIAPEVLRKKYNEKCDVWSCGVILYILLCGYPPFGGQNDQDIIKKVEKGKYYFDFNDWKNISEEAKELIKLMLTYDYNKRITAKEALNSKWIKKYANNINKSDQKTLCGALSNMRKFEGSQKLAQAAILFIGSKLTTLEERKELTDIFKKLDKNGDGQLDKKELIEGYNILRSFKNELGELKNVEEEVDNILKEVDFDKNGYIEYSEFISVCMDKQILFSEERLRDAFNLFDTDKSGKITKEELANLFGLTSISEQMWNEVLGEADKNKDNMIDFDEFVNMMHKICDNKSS

In general, inhibition refers to the drop in the measured response relative to a control, in per cent. Consider `NC(=O)c1cc2nc(Nc3ccc(F)cc3)nc(NC3CCC3)c2[nH]1`, for which the growth inhibition in assay [1] and in assay [4] was 102% (active) in each case. Also, the inhibition is 0% in assay [2] and 3% in assay [3]. Further, the result in assay [5], in assay [6], in assay [7] and in assay [8] was inactive.
As to `O=C(C=Cc1ccc(Cl)c(Cl)c1)NCCCCCN1CCC(CCNC(=O)C(c2ccccc2)c2ccccc2)CC1`, the growth inhibition in assay [1] is 43%; in assay [4], 90% (active). Also, the results for the inhibition in assay [2] and in assay [3] were 61% (active) and 4%, respectively. The outcome in assay [5], in assay [6], in assay [7] and in assay [8] was inactive.
Turning to `c1ccc2c(NCCCCCCNc3ccnc4ccccc34)ccnc2c1`, the figures for the growth inhibition in assay [1] and in assay [4] were 12% and 100% (active), respectively. The inhibition was 43% in assay [2] and 5% in assay [3]. Also, the result in assay [5], in assay [6], in assay [7] and in assay [8] was inactive.
As to `Nc1ncc(-c2ccc(NC(=O)Nc3cc(C(F)(F)F)ccc3F)cc2)c(N)n1`, the growth inhibition in assay [1] was 21%; in assay [4] it was 99% (active). Also, the results for the inhibition in assay [2] and in assay [3] were 96% (active) and -5%, respectively. The result in assay [5], in assay [6], in assay [7] and in assay [8] was inactive.
As to `CN(C(=O)Nc1ccc(F)cc1)C1CCN(CCCCCNC(=O)/C=C/c2ccc(Cl)c(Cl)c2)CC1`, the growth inhibition in assay [1] is -3%; in assay [4], 89% (active). Also, the inhibition in assay [2] was 38%; in assay [3], -5%. The result in assay [5], in assay [6], in assay [7] and in assay [8] was inactive.
As for `CNC(=O)c1cc(S(=O)(=O)N2CCN(c3ccccn3)CC2)cs1`, the growth inhibition was 100% (active) in assay [1] and 99% (active) in assay [4]. Besides, the inhibition was -2% in assay [2] and -3% in assay [3]. Further, the outcome in assay [5], in assay [6], in assay [7] and in assay [8] was inactive.
`Cc1c(-c2cccc(C(C)(C)NC3CCN(Cc4ccccc4)CC3)c2)cnc(N)c1C`: the growth inhibition in assay [1] is 39%; in assay [4] it was 100% (active). Also, the results for the inhibition in assay [2] and in assay [3] were 14% and -6%, respectively. In addition, the outcome in assay [5], in assay [6], in assay [7] and in assay [8] was inactive.
On to `CC(C)(CNCc1cccc(Oc2ccccc2)c1)c1nc(-c2ccc(Cl)c(O)c2)c(-c2ccnc(N)n2)[nH]1`, for which the growth inhibition in assay [1] was 99% (active); in assay [4], 97% (active). For the same compound, the inhibition is 28% in assay [2] and 4% in assay [3]. Besides, the outcome in assay [5], in assay [6], in assay [7] and in assay [8] was inactive.
Consider `Cc1cnc(-c2ccc(NC(=O)N3CCc4cc5nccc(N6CCN7CCC[C@H]7C6)c5cc43)c3ccccc23)o1`, for which the growth inhibition in assay [1] is 45%; in assay [4], 100% (active). Further, the inhibition in assay [2] was 12%; in assay [3], -1%. The outcome in assay [5], in assay [6], in assay [7] and in assay [8] was inactive.
As to `c1cc(CN2CCN(c3ccncc3)CC2)cc(-c2cccc(-c3nc4ccccc4[nH]3)c2)c1`, the figures for the growth inhibition in assay [1] and in assay [4] were 98% (active) and 102% (active), respectively. Besides, the values for the inhibition in assay [2] and in assay [3] were 35% and 3%, respectively. The outcome in assay [5], in assay [6], in assay [7] and in assay [8] was inactive.
On to `COc1ccc2nc(-c3ccc(C(=O)NCCCN4CCN(c5cc(Cl)ccc5OC)CC4)cc3OC)[nH]c2c1`, for which the figures for the growth inhibition in assay [1] and in assay [4] were 24% and 101% (active), respectively. The inhibition is -5% in assay [2] and 1% in assay [3]. Also, the outcome in assay [5], in assay [6], in assay [7] and in assay [8] was inactive.
Turning to `CC(C)(C)c1ccc(-c2cc(C(=O)N[C@@H](CO)C(=O)O)on2)cc1` (tested in a mixture with another compound), the growth inhibition in assay [1] was -2%; in assay [4], 87% (active). In addition, the results for the inhibition in assay [2] and in assay [3] were 1% and -1%, respectively. The result in assay [5], in assay [6], in assay [7] and in assay [8] was inactive.
As for `Cc1cc(N)nc2ccc(-c3cccc(CN)c3)cc12`, the figures for the growth inhibition in assay [1] and in assay [4] were 59% (active) and 101% (active), respectively. Further, the values for the inhibition in assay [2] and in assay [3] were 2% and -8%, respectively. The outcome in assay [5], in assay [6], in assay [7] and in assay [8] was inactive.
As for `OCCN1CCN(Cc2ccc(-c3ccc(-c4nc5ccc(C(F)(F)F)cc5[nH]4)s3)cc2)CC1`, the growth inhibition was 99% (active) in assay [1] and 101% (active) in assay [4]. For the same compound, the inhibition in assay [2] was 65% (active); in assay [3] it was -7%. Also, the outcome in assay [5], in assay [6], in assay [7] and in assay [8] was inactive.
Regarding `COc1ccc2ccccc2c1C=NNc1ccnc2ccc(F)cc12`, the growth inhibition in assay [1] was 10%; in assay [4], 87% (active). Also, the values for the inhibition in assay [2] and in assay [3] were 11% and -2%, respectively. Further, the result in assay [5], in assay [6], in assay [7] and in assay [8] was inactive.
As for `Cc1c(NCCCNCc2cc(Cl)cc(Cl)c2Cl)[nH]c2ccccc2c1=O`, the growth inhibition in assay [1] was 86% (active); in assay [4], 101% (active). Also, the inhibition in assay [2] is 35%; in assay [3] it was -2%. For the same compound, the outcome in assay [5], in assay [6], in assay [7] and in assay [8] was inactive.
For `COc1ccc2nc(C)cc(Nc3ccc(Oc4ccc(Cl)c5ccccc45)c(Cl)c3)c2c1`, the growth inhibition in assay [1] and in assay [4] was 100% (active) in each case. Also, the values for the inhibition in assay [2] and in assay [3] were 83% (active) and -2%, respectively. Further, the result in assay [5], in assay [6], in assay [7] and in assay [8] was inactive.
As for `O=C(Nc1cc(Cl)ccc1-n1cncn1)C1(c2ccccc2)CC1`, the growth inhibition in assay [1] was 91% (active); in assay [4] it was 98% (active). Moreover, the inhibition in assay [2] is 3%; in assay [3] it was -2%. The result in assay [5], in assay [6], in assay [7] and in assay [8] was inactive.
`Cc1cc(N(CCCN(C)C)Cc2cc(F)cc(F)c2)nc(Nc2ccc(Cl)cc2)n1`: the growth inhibition in assay [1] is 97% (active); in assay [4], 99% (active). The values for the inhibition in assay [2] and in assay [3] were 37% and -2%, respectively. The result in assay [5], in assay [6], in assay [7] and in assay [8] was inactive.
As to `CC(=O)Oc1c(C2CCN(CCCCNC(=O)c3ccc(NC(=O)c4ccc(Cl)cc4)cc3)CC2)ccc2ccccc12`, the growth inhibition in assay [1] was 92% (active); in assay [4], 101% (active). In addition, the inhibition was 24% in assay [2] and -6% in assay [3]. The result in assay [5], in assay [6], in assay [7] and in assay [8] was inactive.
